Three compounds from PubChem BioAssay (EPA / NIEHS) can be followed below.

Conditions in all cases: mRNA level, 48 h; actives raise or lower the signal
Read-out in assay [1]: Heat shock 70 kDa protein 1 (HSPA1A), gene 3303
In words: LTEA_HepaRG_HSPA1A: Life Technologies and Expression Analysis (LTEA) Assay for Heat shock 70 kDa protein 1 (HSPA1A) using HepaRG (AID 2283502). The method, boiled down: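 Cells were plated and cultured for 48 h, then switched to serum-free induction medium. Chemicals were added at eight half-log concentrations up to 100 uM for 48 h. RNA was then isolated and HSPA1A measured by qRT-PCR with bidirectional curve fitting against DMSO.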

Read-out in assay [2]: Hypoxia-inducible factor 1-alpha (Homo sapiens) (UniProt Q16665)
In words: LTEA_HepaRG_HIF1A: Life Technologies and Expression Analysis (LTEA) Assay for Hypoxia-inducible factor 1 (HIF1A) Trancription factor using HepaRG (AID 2283503). The method, boiled down:
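HIF1A transcript level read by qRT-PCR (ACTB, GAPDH, POLR2A normalization) after 48 h chemical exposure of HepaRG cultures. Eight half-log concentrations, top 100 uM, 0.5% DMSO vehicle, duplicates; bidirectional curve fit against DMSO baseline.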

Read-out in assay [3]: 3-Hydroxy-3-Methylglutaryl-CoA Synthase 2 (HMGCS2), HMGCS2 (gene 3158)
In words: LTEA_HepaRG_HMGCS2: Life Technologies and Expression Analysis (LTEA) Assay for 3-Hydroxy-3-Methylglutaryl-CoA Synthase 2 (HMGCS2) using HepaRG (AID 2283504). A digest of the protocol: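 qRT-PCR read-out of HMGCS2 transcript, normalised to three housekeeping genes, in HepaRG cells after 48 h chemical exposure. Eight-point curves from 100 uM, half-log dilutions, 0.5% DMSO vehicle; gain or loss fitted relative to DMSO baseline.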

Read-out in a further assay: HGF (gene 3082)
The assay is described as follows: LTEA_HepaRG_HGF: Life Technologies and Expression Analysis (LTEA) Assay for Hepatocyte Growth Facto (HGF) using HepaRG (AID 2283505). A digest of the protocol:
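HepaRG, 48 h dosing, 8-pt half-log series from 100 uM in 0.5% DMSO, duplicates. Readout: TaqMan qRT-PCR of HGF mRNA, housekeeping-normalized; bidirectional curve fit vs DMSO baseline.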

Read-out in assay [4]: Insulin Like Growth Factor 1 (IGF1), IGF1 (gene 3479)
In words: LTEA_HepaRG_IGF1: Life Technologies and Expression Analysis (LTEA) Assay for Insulin Like Growth Factor 1 (IGF1) using HepaRG (AID 2283506). A digest of the protocol:
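Cells are thawed, plated and cultured 48 h, then exposed in duplicate to chemical (highest 100 uM, half-log steps, 0.5% DMSO) for another 48 h. Total RNA is analysed by Fluidigm qRT-PCR for IGF1 expression relative to vehicle.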

Read-out in assay [5]: Intercellular Adhesion Molecule 1 (ICAM1), ICAM1 (gene 3383)
The assay is described as follows: LTEA_HepaRG_ICAM1: Life Technologies and Expression Analysis (LTEA) Assay for Intercellular Adhesion Molecule 1 (ICAM1) using HepaRG (AID 2283507). The method, boiled down: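 HepaRG, 48 h exposure, 8-pt half-log series from 100 uM, 0.5% DMSO vehicle, duplicates. Readout: TaqMan qRT-PCR mRNA, housekeeping-normalized (ACTB/GAPDH/POLR2A). Bidirectional curve fit vs DMSO baseline.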

Read-out in assay [6]: Insulin-like growth factor-binding protein 1 (IGFBP1), IGFBP1 (gene 3484)
The assay is described as follows: LTEA_HepaRG_IGFBP1: Life Technologies and Expression Analysis (LTEA) Assay for Insulin-like growth factor-binding protein 1 (IGFBP1) using HepaRG (AID 2283508). The method, boiled down: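 qRT-PCR mRNA read-out (TaqMan, Fluidigm array), normalised to three housekeeping genes; HepaRG cells, 48 h exposure, 8-pt half-log series from 100 uM, 0.5% DMSO vehicle; bidirectional curve fit vs DMSO baseline.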

Read-out in assay [7]: Interleukin 6 (IL6), IL6 (gene 3569)
In words: LTEA_HepaRG_IL6: Life Technologies and Expression Analysis (LTEA) Assay for Interleukin 6 (IL6) using HepaRG (AID 2283509). The method, boiled down: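 Transcript levels, normalized to three housekeeping genes, were quantified by qRT-PCR after 48 h chemical treatment of HepaRG cells. Eight-point half-log series from 100 uM in 0.5% DMSO, duplicates. Fitted both directions against DMSO baseline.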

Read-out in assay [8]: Interleukin 6 Receptor (IL6R), IL6R (gene 3570)
The assay is described as follows: LTEA_HepaRG_IL6R: Life Technologies and Expression Analysis (LTEA) Assay for Interleukin 6 Receptor (IL6R) using HepaRG (AID 2283510). A digest of the protocol:
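Cells were thawed, plated and cultured 48 h, then medium was changed to serum-free induction medium. Chemicals were added in duplicate (100 uM top, half-log steps, 0.5% DMSO) for 48 h. Lysates were analyzed by qRT-PCR for IL6R expression.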

Read-out in assay [9]: Potassium channel subfamily K member 1 (KCNK1), KCNK1 (gene 3775)
In words: LTEA_HepaRG_KCNK1: Life Technologies and Expression Analysis (LTEA) Assay for Potassium channel subfamily K member 1 (KCNK1) using HepaRG (AID 2283511). A digest of the protocol:
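KCNK1 transcript measured by TaqMan qRT-PCR against three housekeeping genes, after HepaRG cells were treated 48 h with eight half-log concentrations (top 100 uM, 0.5% DMSO). Curves fitted bidirectionally relative to vehicle.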

Read-out in assay [10]: Keratin 19 (KRT19), KRT19 (gene 3880)
In words: LTEA_HepaRG_KRT19: Life Technologies and Expression Analysis (LTEA) Assay for Keratin 19 (KRT19) using HepaRG (AID 2283512). A digest of the protocol:
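HepaRG, 48 h chemical exposure, 8-pt half-log CRC from 100 uM, 0.5% DMSO vehicle, duplicates. Readout: TaqMan qRT-PCR of KRT19 mRNA, housekeeping-normalized (ACTB/GAPDH/POLR2A). Bidirectional fit vs DMSO baseline.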

Read-out in assay [11]: Lipase C (LIPC), LIPC (gene 3990)
In words: LTEA_HepaRG_LIPC: Life Technologies and Expression Analysis (LTEA) Assay for Lipase C (LIPC) using HepaRG (AID 2283514). A digest of the protocol: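 LIPC expression was quantified by qRT-PCR against three housekeeping genes (ACTB, GAPDH, POLR2A). Differentiated human HepaRG cells received eight half-log doses (top 100 uM, 0.5% DMSO) in duplicate for 48 h; fitting bidirectional relative to DMSO.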

Read-out in assay [12]: Lipoprotein lipase (LPL), LPL (gene 4023)
In words: LTEA_HepaRG_LPL: Life Technologies and Expression Analysis (LTEA) Assay for Lipoprotein lipase (LPL) using HepaRG (AID 2283515). A digest of the protocol: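 LPL transcript levels quantified by TaqMan qRT-PCR against three housekeeping genes after 48 h chemical treatment of HepaRG cells. Eight-point half-log series from 100 uM in 0.5% DMSO, tested in duplicate; bidirectional fitting versus vehicle.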

Read-out in assay [13]: MicroRNA 122 (MIR122), gene 406906
The assay is described as follows: LTEA_HepaRG_MIR122: Life Technologies and Expression Analysis (LTEA) Assay for MicroRNA 122 (MIR122) using HepaRG (AID 2283516). Note: the transcript read is the microRNA miR-122. A digest of the protocol:
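Human liver HepaRG cultures receive test chemicals for 48 h at eight half-log concentrations from 100 uM. Expression is quantified by qRT-PCR with ACTB/GAPDH/POLR2A normalization and fitted bidirectionally against 0.5% DMSO.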

Read-out in assay [14]: matrix metalloproteinase-10 (MMP10), MMP10 (gene 4319)
The assay is described as follows: LTEA_HepaRG_MMP10: Life Technologies and Expression Analysis (LTEA) Assay for matrix metalloproteinase-10 (MMP10) using HepaRG (AID 2283517). A digest of the protocol: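 Expression measured by TaqMan qRT-PCR with ACTB/GAPDH/POLR2A normalisation after 48 h chemical exposure of HepaRG cells. Eight half-log concentrations, top 100 uM, 0.5% DMSO vehicle, duplicates; gain or loss fitted against vehicle.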

Read-out in the next assay: MYC, MYC (gene 4609)
In words: LTEA_HepaRG_MYC: Life Technologies and Expression Analysis (LTEA) Assay for MYC using HepaRG (AID 2283518). The method, boiled down: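 qRT-PCR read-out of MYC transcript (Fluidigm TaqMan, housekeeping-normalized) after 48 h chemical exposure of HepaRG cells; eight concentrations, top 100 uM, half-log steps. Bidirectional curve fitting against 0.5% DMSO vehicle baseline.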

Read-out in assay [15]: matrix metalloproteinase-3 (MMP3), MMP3 (gene 4314)
In words: LTEA_HepaRG_MMP3: Life Technologies and Expression Analysis (LTEA) Assay for matrix metalloproteinase-3 (MMP3) using HepaRG (AID 2283519). The method, boiled down: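 Fluidigm-based TaqMan qRT-PCR, normalized to ACTB, GAPDH and POLR2A and fitted bidirectionally versus 0.5% DMSO, measured transcript levels. Treatment: duplicate 48 h exposures of HepaRG cells, ~100,000/well, to eight half-log concentrations topping at 100 uM.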

Read-out in assay [16]: Paternally Expressed 10 (PEG10), PEG10 (gene 23089)
The assay is described as follows: LTEA_HepaRG_PEG10: Life Technologies and Expression Analysis (LTEA) Assay for Paternally Expressed 10 (PEG10) using HepaRG (AID 2283520).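 For AC50: PEG10 transcript by qRT-PCR normalised to ACTB GAPDH and POLR2A.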 The method, boiled down: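 Human HepaRG cultures are dosed for 48 h across an eight-point half-log series starting at 100 uM, with 0.5% DMSO as vehicle and baseline. Gain or loss of PEG10 transcript is measured by qRT-PCR and fitted in both directions.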

Read-out in assay [17]: Nuclear factor NF-kappa-B p105 subunit (Homo sapiens) (UniProt P19838)
In words: LTEA_HepaRG_NFKB1: Life Technologies and Expression Analysis (LTEA) Assay for Nuclear Factor Kappa B Subunit 1 (NFKB1) using HepaRG (AID 2283521).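 Note: TaqMan qRT-PCR transcript normalised to ACTB GAPDH and POLR2A housekeeping genes.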 The method, boiled down:
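Differentiated human HepaRG cells were exposed for 48 h in serum-free induction medium to eight concentrations (top 100 uM, half-log steps, 0.5% DMSO), in duplicate. NFKB1 mRNA was measured by TaqMan qRT-PCR, normalized to ACTB/GAPDH/POLR2A, and fitted bidirectionally against DMSO.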

Read-out in assay [18]: JUN Transcription Factor, JUN (gene 3725)
The assay is described as follows: LTEA_HepaRG_JUN: Life Technologies and Expression Analysis (LTEA) Assay for JUN Transcription Factor using HepaRG (AID 2283513). The method, boiled down:
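Read-out is JUN transcript level by TaqMan qRT-PCR, normalized to ACTB, GAPDH and POLR2A, after 48 h chemical treatment of HepaRG cells. Concentration-response spanned eight half-log points up to 100 uM in 0.5% DMSO.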

What is called AC50 is the midpoint of the concentration-response curve, whichever way the signal moves.

The source made the active and inactive calls. Rule for the calls: active = hit-call score of the fitted dose curve at least 0.9, where 1 is the maximum; inactive = score below 0.9.

Hypoxia-inducible factor 1-alpha (Homo sapiens), sequence (Q16665 whole entry, looked up): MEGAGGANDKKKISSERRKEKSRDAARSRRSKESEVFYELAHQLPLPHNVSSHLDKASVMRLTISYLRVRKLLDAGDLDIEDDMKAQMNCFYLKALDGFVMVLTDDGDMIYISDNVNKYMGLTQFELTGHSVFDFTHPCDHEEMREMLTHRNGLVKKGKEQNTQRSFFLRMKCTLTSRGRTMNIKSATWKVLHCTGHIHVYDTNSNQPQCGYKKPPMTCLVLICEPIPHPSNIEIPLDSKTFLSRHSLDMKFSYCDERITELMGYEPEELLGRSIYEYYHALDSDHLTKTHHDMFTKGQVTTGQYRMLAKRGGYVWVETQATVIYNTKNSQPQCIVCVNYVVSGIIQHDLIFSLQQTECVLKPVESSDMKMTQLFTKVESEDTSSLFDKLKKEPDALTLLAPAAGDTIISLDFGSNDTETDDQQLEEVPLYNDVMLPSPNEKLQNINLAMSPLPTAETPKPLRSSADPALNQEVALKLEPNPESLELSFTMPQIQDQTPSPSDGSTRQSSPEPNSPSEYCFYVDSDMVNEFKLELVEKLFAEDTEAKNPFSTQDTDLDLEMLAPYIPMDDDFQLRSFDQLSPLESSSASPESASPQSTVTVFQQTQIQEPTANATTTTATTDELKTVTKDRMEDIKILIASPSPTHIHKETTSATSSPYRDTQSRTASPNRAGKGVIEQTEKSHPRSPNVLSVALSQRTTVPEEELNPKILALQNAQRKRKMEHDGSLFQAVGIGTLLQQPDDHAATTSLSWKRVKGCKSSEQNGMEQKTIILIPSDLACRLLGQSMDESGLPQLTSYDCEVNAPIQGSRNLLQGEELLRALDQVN
Nuclear factor NF-kappa-B p105 subunit (Homo sapiens), sequence (P19838 whole entry, looked up): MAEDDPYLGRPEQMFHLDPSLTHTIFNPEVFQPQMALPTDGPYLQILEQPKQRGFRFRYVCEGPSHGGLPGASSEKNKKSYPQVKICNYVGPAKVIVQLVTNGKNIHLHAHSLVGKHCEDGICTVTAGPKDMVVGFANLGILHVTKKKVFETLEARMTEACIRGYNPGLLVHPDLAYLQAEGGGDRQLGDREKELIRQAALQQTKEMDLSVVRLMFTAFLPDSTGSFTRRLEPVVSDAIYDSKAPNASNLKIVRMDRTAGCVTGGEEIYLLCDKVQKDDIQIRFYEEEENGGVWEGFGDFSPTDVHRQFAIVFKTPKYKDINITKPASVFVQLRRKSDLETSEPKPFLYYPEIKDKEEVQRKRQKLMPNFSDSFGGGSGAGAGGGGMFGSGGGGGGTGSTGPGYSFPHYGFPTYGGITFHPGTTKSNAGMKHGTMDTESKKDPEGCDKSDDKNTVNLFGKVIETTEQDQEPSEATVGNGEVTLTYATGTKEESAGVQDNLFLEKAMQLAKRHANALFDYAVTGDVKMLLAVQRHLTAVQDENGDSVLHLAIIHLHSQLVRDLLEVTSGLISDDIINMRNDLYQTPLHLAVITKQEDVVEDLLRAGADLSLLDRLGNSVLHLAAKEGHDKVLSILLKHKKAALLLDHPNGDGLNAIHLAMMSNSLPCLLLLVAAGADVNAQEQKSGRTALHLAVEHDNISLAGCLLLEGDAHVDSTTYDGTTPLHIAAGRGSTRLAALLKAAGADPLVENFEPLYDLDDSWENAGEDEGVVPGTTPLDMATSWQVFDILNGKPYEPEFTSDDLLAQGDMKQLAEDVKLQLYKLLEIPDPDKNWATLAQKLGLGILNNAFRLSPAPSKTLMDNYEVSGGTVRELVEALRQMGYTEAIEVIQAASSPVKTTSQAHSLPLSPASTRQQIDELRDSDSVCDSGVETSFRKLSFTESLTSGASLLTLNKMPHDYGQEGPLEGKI

Turning to `CC1(C(=O)Nc2ccc(O)c(Cl)c2Cl)CCCCC1`, the compound was called inactive (in [1]; in assay [2]; in assay [3]; with HGF (gene 3082); in assay [4]; in assay [5]). In addition, the result in assay [6], in [7], in assay [8], in assay [9], in assay [10] and in [11] was inactive. Moreover, the outcome was “inactive” in assay [12]; “inactive” in assay [13]; “inactive” in assay [14]; “inactive” with MYC, MYC (gene 4609); “inactive” in assay [15]; “inactive” in assay [16]. In [17], the compound was called inactive.
On to `CCCOCC(=Nc1ccc(Cl)cc1C(F)(F)F)n1ccnc1`, for which the AC50 is 81.9 µM (active) in assay [1]; 87.3 µM (active) in assay [2]; 53.2 µM (active) in [3]; 12.1 µM (active) in assay [4]; 88.2 µM (active) in assay [5]; 85.7 µM (active) in assay [7]. Besides, the AC50 in [8] is 66.4 µM (active); in assay [10] it was 12 µM (active); in assay [18], 73.1 µM (active); in assay [11], 15.8 µM (active); in assay [12] it was 12.8 µM (active); in [13] it was 17.1 µM (active). The AC50 in assay [14] is 78.7 µM (active); in the assay with MYC, MYC (gene 4609) it was 50 µM (active); in assay [15], 84.3 µM (active); in [16], 28.3 µM (active). Further, the outcome (in the assay with HGF (gene 3082); in assay [9]; in [17]) was inactive.
On to `O=[N+]([O-])c1cc(C(F)(F)F)c(Cl)c([N+](=O)[O-])c1Nc1ncc(C(F)(F)F)cc1Cl`, for which the outcome in assay [1] is “inactive”; with HGF (gene 3082), “inactive”; in [5], “inactive”; in assay [9], “inactive”; in [18] it was “inactive”; with MYC, MYC (gene 4609) it was “inactive”. Further, in assay [17], the compound was called inactive. The AC50 is 31.9 µM (active) in assay [2]; 36.5 µM (active) in assay [3]; 79.4 µM (active) in assay [4]; 73.9 µM (active) in assay [7]; 50 µM (active) in assay [8]; 26.2 µM (active) in [10]. Further, the AC50 in [11] was 24.4 µM (active); in assay [12] it was 74.1 µM (active); in [13] it was 15.8 µM (active); in [14] it was 24.8 µM (active); in [15], 25 µM (active); in assay [16] it was 49.2 µM (active).
